Screens deposited in PubChem by National Center for Advancing Translational Sciences (NCATS).
GoLoco inh red – qHTS Assay for Inhibitors of RGS12 GoLoco Motif Activity (Red Fluorophore) | Guanine nucleotide-binding protein G(i) subunit alpha-1 (Homo sapiens), P63096 | Gai1:RGS12 GoLoco peptide FP, rhodamine, 10 min | Potency, µM (highest dose often 61.6 µM), hits mostly inhibitors | 230,000 compounds, 0.44% hits | AID 880, 2007; active = well fitted inhibition curve with a large enough effect, not every such curve was filed as active; inactive = no such curve, though single readings can be large or run the other way; note: nearly all actives have a fitted effect of over 30% in size
Tau ThT inhib – qHTS for Inhibitors of Tau Fibril Formation, Thioflavin T Binding. Microtubule-associated protein tau (Homo sapiens), P10636. recombinant tau K18 P301L, heparin-induced fibrillization, ThT fluorescence. Potency, µM (doses to about 57.4 µM), usual class: inhibitors. 270,000 compounds, 2.1% hits. AID 1460, 2008; note: nearly all actives have a fitted effect of over 55% in size
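Heparin-induced fibrillization of the P301L-mutant K18 repeat-domain fragment of human tau was followed by ThT binding in quantitative high-throughput format.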
TR SRC2 fluor cs – Total Fluorescence Counterscreen for Inhibitors of the Interaction of Thyroid Hormone Receptor and Steroid Receptor Coregulator 2; TRb/SRC2 Texas Red total fluorescence interference; Potency, µM (highest dose often 106 µM); 280,000 compounds, 0.29% hits; AID 1479, 2009; active = well fitted curve in either direction with a large enough effect; inconclusive = small, poorly fitted or top-dose-only effect
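Flags fluorescent or light-absorbing compounds by total fluorescence, S + 2P, at 555 nm excitation and 632 nm emission. Mixture: 20 nM Texas Red SRC2 peptide, 0.6 uM human TRb LBD, 1 uM T3, 5% DMSO; compound exposure 5 h at ambient temperature.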
Tau FP inhib – qHTS for Inhibitors of Tau Fibril Formation, Fluorescence Polarization | Microtubule-associated protein tau (Homo sapiens), P10636 | K18 P301L tau heparin fibrillization, Alexa594 FP, 6 h | Potency, µM (titrated, usually from 57.7 µM), hits mostly inhibitors | 280,000 compounds, 0.39% hits; note: nearly all actives have a fitted effect of over 55% in size
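Human tau K18 […] P301L fragment, 15 uM unlabeled plus 0.24 uM Alexa 594-labeled tau (final), with compound and 20 uM heparin in 100 mM sodium acetate pH 7; 6 hr at 37 C, then Alexa 594 FP read.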
Tau fluor cs – Counterscreen qHTS for Inhibitors of Tau Fibril Formation, Fluorescence Polarization. tau K18 P301L Alexa594 fluorescence, heparin fibrillization. Potency, µM (titrated, usually from 57.7 µM). 280,000 compounds, 0.93% hits. AID 1463, 2008; note: nearly all actives have a fitted effect of over 55% in size
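Human tau K18 P301L (15 uM unlabeled, 0.24 uM Alexa 594-labeled) in 100 mM sodium acetate pH 7 with 20 uM heparin, 6 hr at 37 C. ThT 30 uM added, 1 hr ambient; Alexa 594 FP and total fluorescence read at 555/632 nm.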
TRb-SRC2 inh – qHTS for Inhibitors of the Interaction of Thyroid Hormone Receptor and Steroid Receptor Coregulator 2 | Thyroid hormone receptor beta (Homo sapiens), P10828 | 280,000 compounds, 0.065% hits | Potency, µM (series often up to 106 µM), hits mostly inhibitors | TRbeta-SRC2 peptide binding, fluorescence polarization; receptor liganded with 1 µM T3; note: nearly all actives have a fitted effect of over 50% in size
Target sequence (P10828 whole entry, looked up): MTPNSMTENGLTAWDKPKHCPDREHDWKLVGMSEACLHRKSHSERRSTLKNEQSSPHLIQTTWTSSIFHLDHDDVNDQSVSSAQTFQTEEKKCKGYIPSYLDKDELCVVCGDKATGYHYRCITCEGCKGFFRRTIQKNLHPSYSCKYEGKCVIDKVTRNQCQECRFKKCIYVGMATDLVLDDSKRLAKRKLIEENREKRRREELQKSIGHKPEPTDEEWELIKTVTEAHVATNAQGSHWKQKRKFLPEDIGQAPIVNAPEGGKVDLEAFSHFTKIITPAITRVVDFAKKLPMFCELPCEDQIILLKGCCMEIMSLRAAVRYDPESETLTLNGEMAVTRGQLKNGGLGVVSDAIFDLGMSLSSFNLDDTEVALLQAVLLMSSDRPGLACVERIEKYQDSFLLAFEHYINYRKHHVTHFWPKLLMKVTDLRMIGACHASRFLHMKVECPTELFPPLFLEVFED
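Each compound concentration gave % activity, normalized to unbound and bound Texas Red SRC2 controls, from polarization read after 5 hr ambient incubation with T3-loaded human TRb LBD.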
Numbers stand for hits; 0 = inactive; ? = inconclusive; - = no result given; [ ] = remark or other dose. Only some compounds are listed: those with a hit (about 3.1% of all), similar ones and a draw of the others. Unless noted, calls come from the whole dose curve; as a rule, active = well fitted curve in the direction sought with a large enough effect; inconclusive = small, poorly fitted or top-dose-only effect, or another doubt; inactive = no such curve, though single readings can be large; an effect the other way counts as inactive or inconclusive.

SMILES	GoLoco inh red	Tau ThT inhib	TR SRC2 fluor cs	Tau FP inhib	Tau fluor cs	TRb-SRC2 inh
CCOC(=O)Cn1c(C)c(C#N)c2ccccc21	0	0	0	0	0	0
COc1cc(/C=N\Nc2nc3ccccc3o2)cc(OC)c1OC	0	?	0	0	0	0
O=[N+]([O-])c1ccccc1-c1ccc(C(=S)N2CCN(c3ccccc3)CC2)o1	0	11.2µM	0	0	?	0
O=C(Nc1ccc(-c2nc3ccccc3o2)cc1)c1ccc(N2CCOCC2)c([N+](=O)[O-])c1	0	2.8µM	0	?	?	0
CN(C)/C=C1\C(=O)Nc2ccccc21	0	0	0	0	0	0
CCN(CC)c1ccc(/C=C/C(=O)C2C(=O)C=C(C)OC2=O)cc1 (centres undefined)	0	3.2µM	32µM[fluorescent]	?	6.3µM[fluorescent]	?
COc1cc(Cl)c(S(=O)(=O)NCc2cccnc2)cc1Cl	0	0	0	0	0	0
CCOc1ccc(N=C2NN=C(c3cc(C)n(CC4CCCO4)c3C)CS2)cc1 (centres undefined)	0	?	0	0	0	0
CCSc1n[nH]c(=O)[nH]c1=O	0	0	0	0	0	0
CCCCCCCCCCCCCCCCCC(=O)OCC(C)O (centres undefined)	0	14µM	0	?	?	0
CN(C)c1ccc(C(CNS(=O)(=O)c2ccc(F)cc2F)N2CCOCC2)cc1 (centres undefined)	-	?	0	0	0	0
O=C(Cc1cccc(C(F)(F)F)c1)NCc1ccc(Cl)cc1	0	0	0	0	0	0
CN1CCN(NC(=O)c2cccc3ccccc23)CC1	0	0	0	0	0	0
Cc1[nH]n(-c2ccccc2)c(=O)c1/C=N/n1c(C)nc2ccccc2c1=O	0	0	0	0	0	0
COc1ccccc1Nc1c2c(nc3ccc(NC(=O)c4ccc(N(C)C)cc4)cc13)CCCC2	-	15.8µM	0	0	11.2µM[quencher]	0
COc1ccc(OC)c(Nc2nc(NCCC(C)C)nc(N)c2[N+](=O)[O-])c1	0	25.1µM	0	0	20µM[quencher]	0
N#CC1=C(N)NC(SCC(=O)c2ccc(Cl)cc2)=C(C#N)C12CCCC2	0	?	0	0	15.8µM[quencher]	0
N=c1c[n+](N2CCOCC2)[n-]o1	0	13µM	0	?	0	0
CCN(CC)c1ccc2cc(/C(N)=N/NC(=O)c3cccs3)c(=O)oc2c1	0	0.794µM	0	0	0	0
Cc1cc(C(=O)CSc2nnnn2-c2ccccc2)c(C)n1-c1ccc2c(c1)OCO2	0	?	0	0	?	0
Cc1cc(C)c(S(=O)(=O)Nc2cc(SCC(=O)O)c(O)c3ccccc23)cc1C	0	13µM	0	25µM	?	0
Cc1ccc(NS(=O)(=O)c2ccc(Br)s2)nc1	0	28µM	0	?	0	0
CC(C)NCC(O)Cn1c2c(c3ccccc31)CCc1c-2cnn1-c1ccccc1 (centres undefined)	0	15.8µM	0	0	?	0
O=C(COCc1cc(-c2ccc3c(c2)OCO3)on1)Nc1cc(C(F)(F)F)ccc1Cl	-	0	0	0	0	0
CC1=NC(=O)C(N=Nc2ccccc2C(=O)O)N1c1ccccc1 (centres undefined)	0	5µM	0	0	0	0
CCOC(=O)C1(C)/C(=N/Nc2ccc(Cl)cc2)C(=O)C(=O)N1c1ccccc1 (centres undefined)	0	14µM	0	?	0	0
COc1ccccc1Cc1nc2ccccc2nc1SCC(=O)NCCc1ccccc1	-	0	0	0	0	0
COc1ccc(CN2C(=O)[C@@H]3C(c4ccccc4Cl)=NO[C@@H]3C2=O)cc1	-	0	0	0	0	0
